The panel holds about 83,000 compounds, 20% with a hit somewhere; the sample as a whole holds those more often.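 Single-concentration screen, 48 h exposure, 96-well plates. Endpoint: percent growth. Below 10 = active.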 Unmarked numbers belong to inactive results. The source made the active and inactive calls.
What was measured:
Experiment in all cases: NCI-60 one-dose screen, 48 h (100 = growth as untreated, 0 = no growth, -100 = all killed)
Settings in all cases: 10 µM unless noted
NCI-H23 lung = system: NCI-H23 lung
NCI-H226 lung = system: NCI-H226 lung
NCI-H322M lung = system: NCI-H322M lung
HOP-62 NSCLC = system: HOP-62 NSCLC
NCI-H460 lung = system: NCI-H460 lung
HOP-92 NSCLC = system: HOP-92 NSCLC
NCI-H522 lung = system: NCI-H522 lung
A549/ATCC NSCLC = system: A549/ATCC NSCLC
786-0 renal = system: 786-0 renal
COLO 205 colon = system: COLO 205 colon

SMILES | growth (NCI-H23 lung) | growth (NCI-H226 lung) | growth (NCI-H322M lung) | growth (HOP-62 NSCLC) | growth (NCI-H460 lung) | growth (HOP-92 NSCLC) | growth (NCI-H522 lung) | growth (A549/ATCC NSCLC) | growth (786-0 renal) | growth (COLO 205 colon)
CNC(=O)c1ccccc1Nc1nc(Nc2ccc3c(c2OC)CCC[C@H](N2CCN(CCO)CC2)C3)ncc1Cl | 16.3% | 28.6% | 5.21% (active) | -48.7% (active) | 0.445% (active) | -30.7% (active) | -47.9% (active) | -31.7% (active) | -66.1% (active) | -64.7% (active)
Nc1ccc(S(=O)(=O)O)c2cc(S(=O)(=O)O)cc(O)c12 | 110% | 105% | 117% | 107% | 108% | 124% | 103% | 104% | 101% | 105%
FC(F)(F)c1ccc(CNc2ccc(Cc3c[nH]c4ncc(Cl)cc34)cn2)cn1 | 23.7% | 9.04% (active) | 33.2% | 23.1% | 44.5% | 37.7% | 9.44% (active) | 5.16% (active) | -49.3% (active) | -72.4% (active)
CCN(CC)CCCC(C)Nc1cc(-c2ccc(C(F)(F)F)cc2)c(C#N)c2nc3ccccc3n12 (stereo not given) | 18.6% | -39.6% (active) | 38.9% | 6.94% (active) | -18.8% (active) | 68.8% | 13.1% | 17.1% | -83.3% (active) | -44.6% (active)
COc1cc2nccc(Oc3ccc(NC(=O)Nc4cc(C)on4)c(Cl)c3)c2cc1OC | 28.8% | 23.1% | 32.9% | 18.4% | 14.5% | -55.9% (active) | 11.1% | 4.95% (active) | 16.1% | -25.4% (active)
Cc1nc(N)sc1-c1ccnc(Nc2ccc(N3CCOCC3)cc2)n1 | 43.1% | 35.6% | 51.4% | 11.4% | 15.9% | 34.9% | 11.6% | 21.9% | 34.5% | 1.1% (active)
Clc1nc(Cl)c2ncn(CC#CCn3cnc4c(Cl)nc(Cl)nc43)c2n1 | 38.6% | 5.54% (active) | 46.6% | 62% | 12.5% | -87.6% (active) | -71.2% (active) | 8.8% (active) | 7.75% (active) | -26.9% (active)
CCc1nc2ccc(Cc3ccc(C(=O)NO)cc3)cc2c(=O)n1CCc1ccccc1 | -67.9% (active) | -28.5% (active) | 12.1% | -43.4% (active) | 0.149% (active) | -29.5% (active) | -86.5% (active) | -41.7% (active) | -58.3% (active) | -69.7% (active)
CNC(=O)c1cc(Oc2ccc(NC(=O)Nc3ccc(Cl)c(C(F)(F)F)c3)c(F)c2)ccn1 | -25.8% (active) | -16.8% (active) | -13.4% (active) | -48.1% (active) | -35.4% (active) | -20.1% (active) | -69.3% (active) | -2.14% (active) | 3.58% (active) | -59% (active)
COc1cc2c(cc1OCCCCN1CCN(CC(=O)Nc3ccc(Cl)cc3C(=O)c3ccccc3Cl)CC1)N=CC1CCCN1C2=O (stereo not given) | -14% (active) | -88.1% (active) | -64% (active) | -88.8% (active) | -56.2% (active) | -85.6% (active) | -83.4% (active) | -69.5% (active) | -94.2% (active) | -61.4% (active)
Cc1ccc(N)cc1CN1C(=O)c2ccccc2C1=O | 105% | 93.1% | 104% | 97.1% | 105% | 86.9% | 58.5% | 105% | 98.5% | 105%
CC(C)c1ccc(/C=N/Nc2nc3ccccc3s2)cc1 | 80.4% | 81.7% | 96% | 87.8% | 95.2% | 82.5% | 85% | 85.8% | 108% | 88.5%
CC(CCCC(=O)O)c1ccoc1 (stereo not given) | 97.7% | 102% | 99.8% | 101% | 110% | 108% | 83.2% | 100% | 98.8% | 101%

Source: PubChem BioAssay (NCI)
